High-throughput results as filed in PubChem BioAssay.
SARS 3CLpro inh: SARS-CoV 3CLpro protease inhibition; P0C6X7; recombinant SARS-CoV 3CLpro, quenched FRET peptide cleavage; 0.14% of 290,000 active; inhibition, % at 6 µM; in the data active = inhibition above about 12%
CCHFV vOTU inh: blocks the CCHF virus ovarian tumor domain protease | CCHFV vOTU protease, Pep-AMC fluorescence | inhibition, % at 11.5 µM | 0.55% of 370,000 active | AID 651958; in the data active = inhibition above about 30%
RecA intein inh: blocks M. tuberculosis RecA intein splicing; cell-free RecA intein splicing, fluorescence; P9WHJ3; inhibition, % (test concentration not listed); 0.75% of 290,000 active; AID 2221; in the data active = inhibition above about 30%; inconclusive = no clear call, values can overlap the other calls
SSB-PriA inh: inhibitors of Klebsiella pneumoniae PriA binding to SSB C-terminal tail; AlphaScreen SSBct-PriA binding, biotinylated peptide; inhibition, % at 33 µM; 0.6% of 430,000 active; in the data active = inhibition mostly above about 37%, no sharp cut-off; inactive = mostly below about 20%
DUSP3 inh: DUSP3 (human) phosphatase inhibition. inhibition, % at 13.3 µM. 0.52% of 290,000 active. recombinant VHR phosphatase, pNPP absorbance; in the data active = inhibition above about 50%
Target sequence (P51452 whole entry, looked up): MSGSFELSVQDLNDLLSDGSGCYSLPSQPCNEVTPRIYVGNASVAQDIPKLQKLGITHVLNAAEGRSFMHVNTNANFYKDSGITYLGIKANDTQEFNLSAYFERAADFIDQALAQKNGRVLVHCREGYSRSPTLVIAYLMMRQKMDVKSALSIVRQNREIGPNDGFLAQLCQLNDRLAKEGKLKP
GFP chromophore: counter-screen GFP chromophore formation inhibition. shares compounds with RecA intein inh. cell-free GFP chromophore formation, fluorescence. EC50, µM. 83% of 2,100 active. AID 434968; call rule not given here
Numbers stand for hits; - = inactive; ? = inconclusive; . = no result given. Only some compounds are listed: those with a hit (about 1.7% of all), similar ones and a draw of the others.

SMILES | SARS 3CLpro inh | CCHFV vOTU inh | RecA intein inh | SSB-PriA inh | DUSP3 inh | GFP chromophore
CC1=NN(c2ccccc2)C(=O)C1/C=C1\C(=O)NC(=O)N(c2ccc(C)c(C)c2)C1=O (stereo not drawn) | - | - | 41 | - | - | 16
Nc1c(C(=O)N2CCCC2)nsc1C(=O)NCCC1=CCCCC1 | . | . | . | - | . | .
COC(=O)c1[nH]c(=O)c2ccccc2c1O | - | . | 81 | - | - | 15
COC(=O)c1cccc(NC(=O)/C(=C\c2ccco2)NC(=O)c2ccco2)c1 | . | - | . | . | . | .
N=C(N)SCc1cn(-c2ccccc2)nc1-c1ccc(Br)cc1 | - | - | 40 | - | - | 20
Cc1cc(NC(=O)c2c(F)cccc2Cl)n(-c2nc(-c3cccs3)cs2)n1 | . | . | . | - | . | .
CCOC(=O)c1c(NC(=O)/C=C/C(=O)O)sc(C)c1-c1ccc(C)c(C)c1 | - | - | 78 | - | - | 14
COC(=O)c1sccc1S(=O)(=O)N(CC(=O)Nc1ccc(C)c(F)c1)c1ccc(Cl)cc1 | . | . | . | - | . | .
CCOC(=O)CSCCOc1ccc(C=C2C(=O)NC(=O)NC2=O)cc1OC | - | - | 73 | - | - | -
Cc1ccc(Sc2ccc(NC(=O)CCl)cc2)c(C)c1 | - | - | 90 | - | - | 8.1
Nc1ccc2ncccc2c1 | - | - | 70 | - | - | 16
CCc1cc2c3c(c1)C1(C(=O)N3C(C)(C)C=C2C)C(C#N)=C(N)Oc2[nH]c(=O)[nH]c(=O)c21 (stereo not drawn) | - | - | 78 | - | - | 19
Cc1nnc(Sc2nc3ccccc3o2)c2ccccc12 | - | - | 50 | - | - | 28
Cc1cc(N2CCN(c3ccc([N+](=O)[O-])c4cccnc34)CC2)c2ccccc2n1 | - | . | - | - | - | .
CN=c1sc(C(=O)Nc2ccccc2)c(C)n1C | - | - | - | - | - | .
CS/C(=C/[N+](=O)[O-])Nc1cccc2c1C(C)CC2(C)C (stereo not drawn) | - | - | 67 | - | - | 38
COC(=O)C[C@]1(C(=O)OC)CN(C#N)N(c2ccc(Cl)cc2)C12c1ccccc1-c1ccccc12 | - | - | 74 | - | - | 4.7
CC(=O)N(C1CC(C)C(C#N)(C#N)C1(C#N)C#N)N(C)C (stereo not drawn) | - | - | 81 | - | - | 19
O=c1c(Cl)c(Cl)cnn1Cc1nnc(-c2ccc(Cl)cc2)o1 | - | - | 37 | - | - | 9.3
O=C(CN1C(=O)CCC1=O)Nc1ccc2c(c1)C(=O)NC2=O | . | . | . | - | . | .
COc1cccc(C2=NOC(C(=O)Nc3cc(C)nn3-c3ccccc3)C2)c1OC (stereo not drawn) | - | - | - | - | - | .
COc1cc(C(=O)N/N=C/c2coc3ccc(Cl)cc3c2=O)ccc1O | - | - | - | - | - | .
COc1ccc(Cl)cc1/C=C/c1ccc2cccc(O)c2n1 | - | - | - | - | - | .
CCCCNC1C(CC)C(CCC)C(C#N)(C#N)C1(C#N)C#N (stereo not drawn) | - | . | 76 | - | - | 12
CC(=O)c1c(C)nc(-c2ccc(Cl)cc2)nc1N=CN(C)C | - | - | - | - | - | -
SMILES | SARS 3CLpro inh | CCHFV vOTU inh | RecA intein inh | SSB-PriA inh | DUSP3 inh | GFP chromophore
CN1C[C@@H](C(=O)N2CCC(Oc3ncccc3Br)CC2)CC1=O | . | . | . | - | . | .
COc1ccc(-n2nc(C(=O)NCC(=O)N3CCOCC3)c3ccccc3c2=O)c(OC)c1 | - | - | - | - | - | .
Cc1ccc2nc(NC(=O)CN3CCc4nc(NC(=O)c5cnccn5)sc4C3)sc2c1 | . | . | . | - | . | .
Nc1[nH]c(=S)[nH]c(=O)c1NC(=O)c1ccco1 | . | . | . | - | . | .
COc1ccccc1N1CCN(CC(=O)c2c(C)[nH]c3cc(C)ccc23)CC1 | - | - | - | - | - | -
Cc1cc2c3c(c1)C(C)CC(C)(C)N3C(=O)C2=C(C#N)C#N (stereo not drawn) | - | - | 39 | - | - | 3.7
COC(=O)c1sc(-c2ccc(Cl)cc2)cc1NC(=O)/C=C/C(=O)O | - | - | 70 | - | - | 27
Cc1nnsc1C(=O)NCc1cc(-c2ccccc2F)on1 | . | . | . | - | . | .
O=C1C(Cl)=C(N2CCOCC2)C(=O)N1c1ccccc1F | - | - | . | - | - | 7.2
COc1ccc(C2=NN(c3nc(C)cc(C)n3)C(=O)C2)cc1 | - | - | 78 | - | - | 6.9
CCOc1cc(C=NN=C2NC(=O)C(CC(=O)O)S2)ccc1OCc1ccc(Cl)cc1 (stereo not drawn) | . | . | . | - | . | .
CCC(CO)Oc1cc(NCc2ccccc2)c2ncn(C(C)C)c2c1 (stereo not drawn) | . | - | . | - | . | .
CC1(C)CC(=O)C(C(c2cccc([N+](=O)[O-])c2)C2C(=O)CC(C)(C)CC2=O)C(=O)C1 | - | - | - | - | - | .
O=c1cc(-c2ccc(Cl)cc2)[nH][nH]1 | - | - | 94 | - | - | 1.9
CCn1nc(C)cc1C(=O)N1CCc2cc(OC)ccc2C1 | . | . | . | - | . | .
O=C1c2ccccc2-c2onc3ccc(Oc4ccccc4)c1c23 | - | - | 86 | - | - | 0.81
Cc1ccc(-c2nnc(Sc3nc4ccccc4o3)c3ccccc23)cc1 | - | - | 77 | - | - | 0.93
O=C(c1ccc(S(=O)(=O)N2CCOCC2)cc1)N1CCC(Cn2ccnc2-c2ccccc2)CC1 | . | . | . | - | . | .
Cc1nc(-c2cccnc2)sc1-c1ccc(SCc2ccc(Cl)cc2)nn1 | . | . | . | - | . | .
N#C/C(=C\c1cccnc1)C(=O)NC1CCCCC1 | - | - | - | - | - | .
COc1cc(C2(c3ccc(O)c(OC)c3)C(=O)Nc3c(Br)cc(Br)cc32)ccc1O | . | - | 49 | - | . | 12
C=CCC[C@H](Cc1ccc(F)cc1)C(=O)OC[C@@H](C)NC(=O)[C@H](CC=C)CC(=O)N(CCO)Cc1ccccc1 | . | - | . | - | . | .
FC(F)(F)c1ccc2c(c1)N(CCCN1CCN(CCCl)CC1)c1ccccc1S2 | - | - | 63 | - | - | 17
O=C(CCl)Nc1cc(-c2ccccc2)nn1-c1ccccc1 | - | - | 62 | - | - | 40
CC(=O)Oc1ccc2c(=O)oc(-c3ccccc3C)nc2c1 | - | - | 33 | - | - | -
SMILES | SARS 3CLpro inh | CCHFV vOTU inh | RecA intein inh | SSB-PriA inh | DUSP3 inh | GFP chromophore
O=C(N/N=C/c1coc2ccc(Cl)cc2c1=O)c1ccc(O)cc1 | - | - | 38 | - | - | 32
O=C1C(Cl)=C(N2CCC(C(=O)O)CC2)C(=O)c2ccccc21 | - | . | 50 | - | - | 13
COc1cccc(C(=O)C2CCCN(C(=O)c3ccccc3Cl)C2)c1 (stereo not drawn) | - | - | - | - | - | .
Cc1nn(Cc2ccccc2)c2c1C(c1cccc(Cl)c1)C(C#N)=C(N)O2 (stereo not drawn) | - | - | 73 | - | - | 32
Cc1ccc(S(=O)(=O)Nc2c(O)ccc3ccccc23)cc1 | . | . | 76 | - | . | 3.1
COc1ccccc1NC(=O)N1CCS[C@H]1c1ccc(F)c(Br)c1 | . | . | . | - | . | .
CS(=O)(=O)c1nc(-c2ccccc2)cc(C(F)(F)F)n1 | - | - | 66 | - | - | 13
O=c1[nH]c(Nc2ccccn2)cc2ccccc12 | . | - | 72 | - | . | -
